Screens: PubChem, National Center for Advancing Translational Sciences (NCATS)
D1 ag: human D1 receptor agonism; P21728; hit rate 1% among 360,000; activation, % at 2 µM; HEK293 T-REx D1 cells, calcium flux, agonist mode
Target sequence (P21728 whole entry, looked up): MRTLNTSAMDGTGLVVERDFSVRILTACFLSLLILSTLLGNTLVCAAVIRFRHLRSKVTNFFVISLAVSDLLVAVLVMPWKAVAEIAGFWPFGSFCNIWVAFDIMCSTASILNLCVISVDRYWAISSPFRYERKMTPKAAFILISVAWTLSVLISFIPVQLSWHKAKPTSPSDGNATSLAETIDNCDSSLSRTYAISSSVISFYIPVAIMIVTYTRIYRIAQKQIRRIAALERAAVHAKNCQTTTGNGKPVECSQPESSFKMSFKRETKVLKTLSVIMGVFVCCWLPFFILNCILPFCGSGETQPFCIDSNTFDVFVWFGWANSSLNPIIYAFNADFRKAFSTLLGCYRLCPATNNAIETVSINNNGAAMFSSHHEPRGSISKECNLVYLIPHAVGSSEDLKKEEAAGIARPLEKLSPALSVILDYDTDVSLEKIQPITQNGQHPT
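Inducible HEK293 T-REx D1 cells, force-coupled to calcium signalling, were plated at 4000 cells/well with tetracycline and held overnight at 30 C. After no-wash calcium dye loading, compound-evoked calcium rise over 180 s flagged agonists.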
GRP78 ERSR act: ER stress response induction in glioma. U87-MG GRP78 promoter luciferase reporter, 16 h. AID 602332. hit rate 0.02% among 420,000. Potency, µM, most hits filed as activators; active = well fitted activation curve with a large enough effect; note: series mostly up to about 76 µM; nearly all actives have a fitted effect of over 35% in size
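ERSR induction read as luciferase luminescence (Bright-Glo, 10 min at room temperature) in stably transfected human U87-MG glioma cells exposed to compounds for 16 h, using GRP78 as sensor.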
D1 potentiator: potentiators of human D1 dopamine receptor | P21728 | HEK293 TREx D1 cells, calcium flux, dopamine EC20 potentiation | potentiation, % at 10 µM | hit rate 0.036% among 360,000 | AID 504651; in the data active = potentiation above about 30%
D1 antag: blocks dopamine activation of the human D1 receptor; activity change, negative = inhibition, % at 10 µM; AID 504652; hit rate 3.2% among 360,000; HEK293 TREx D1 cells, calcium flux, dopamine EC80; active compounds read low; in the data active = activity change below about -30%
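Antagonism measured as reduced calcium response to an EC80 dopamine addition following 180 s compound pre-read; cells were inducible HEK293 Trex D1 plated overnight at 30 C, read kinetically at 1 cycle/sec.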
TRHR ag: activates the human TRH receptor | P34981 | TRHR cells, calcium flux fluo-8, FDSS agonist mode | activation, % at 2 µM | hit rate 0.18% among 360,000 | AID 493084
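Steps: seed TRHR cells overnight; add fluo-8 no-wash Ca dye, RT 30 min–1.5 h; record 10 s baseline; pin-transfer compounds; monitor fluorescence 1 cycle/s for the agonist window. Calcium increases flag candidate agonists.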
TRHR PAM: TRH receptor (human) allosteric enhancement; P34981; TRHR cells, fluo-8 calcium fluorescence, EC20 TRH enhancement; enhancement, % at 2 µM; hit rate 0.66% among 360,000; in the data active = enhancement above about 30%
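TRHR-expressing cells loaded with fluo-8 calcium dye were read kinetically (ex 480/em 530) during compound addition, then stimulated with an EC20 of TRH (10 nM final). Enhancement of the Gq-mediated intracellular calcium response was scored.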
Of the large screens only hits and unclear results are named; the others gave an inactive call; ! = not active in a repeat. This is a sample that favours compounds with a hit; in the whole collection about 4% have one here. Cut-off read from the data, not from the text of the source, unless noted: active = activation above about 30%; inactive = the rest.

COc1ccc(C(=O)NCc2nnc(SCC(=O)NCc3ccco3)o2)cc1OC	D1 antag -41
Cc1ccc2c(c1)N(S(=O)(=O)c1ccc(F)cc1)C(C(C)(C)C)CO2 (configuration not stated)	D1 antag -40.4
Cc1ccc(SC(C)C(=O)N2CCCC2)cc1 (configuration not stated)	GRP78 ERSR act inconclusive, D1 antag -35.2
CC(C)c1nc2ccccc2n1CC(O)COC1CCCCC1 (configuration not stated)	none
CC(=O)N[C@H]1CSSC[C@@H](C(=O)N2CCC[C@H]2C(=O)N2CCC[C@H]2C(=O)N[C@@H](CCCCN)C(=O)N[C@@H](CC(=O)O)C(N)=O)NC(=O)CNC(=O)[C@H](Cc2c[nH]c3ccccc23)NC(=O)[C@H](CCCNC(=N)N)NC(=O)[C@@H](Cc2ccc3ccccc3c2)NC(=O)[C@H](Cc2cnc[nH]2)NC(=O)[C@H](CCC(=O)O)NC1=O	none (no result: D1 ag, D1 potentiator, D1 antag, TRHR ag, TRHR PAM)
COc1cccc(CN(C)C(=O)c2ccc(NC(=O)CC3SC(N4CCCC4)=NC3=O)cc2)c1OC (configuration not stated)	none
Cc1cc(NC(=O)CSc2nnc(NC(=O)C3CC(=O)N(c4ccccc4)C3)s2)no1 (configuration not stated)	D1 antag -46.2
COc1cccc(-c2c(C(=O)N/N=C/c3ccoc3)nnn2-c2nonc2N)c1	D1 ag 77
CCN(CC)c1ccc(S(=O)(=O)Nc2cc(Cl)ccc2Cl)cc1NC(=S)NC(=O)C1CCCC1	D1 antag -32
FC(F)c1nc2ccccc2[nH]1	none
Cc1ccc2nc(SCC(=O)N3CCC4(CC3)CC4C(=O)Nc3ccc(F)c(F)c3)[nH]c2c1 (configuration not stated)	none (no result: D1 ag, D1 potentiator, D1 antag, TRHR ag, TRHR PAM)
CN(C)CCN1C(=O)C(O)=C(C(=O)c2cc3ccccc3o2)C1c1cccc(Br)c1 (configuration not stated)	D1 antag -38
C=CCOc1ccc2c(c1)c(=O)cc(C(=O)O)n2CC	none
CC(C)C[C@@H](NC(=O)[C@H](Cc1ccccc1)NC(=O)c1cnccn1)B(O)O	none (no result: D1 ag, D1 potentiator, D1 antag, TRHR ag, TRHR PAM)
Cc1ccc(C)c(N2CCN(CCCNC(=O)Cn3cc4c(n3)CCC(C)C4)CC2)c1 (configuration not stated)	D1 ag 48
COc1ccc(NC(=O)c2cccc(N3C(=O)C4C5C=CC(C6CC56)C4C3=O)c2)cc1 (configuration not stated)	none
O=C(Cc1csc(Nc2nc(=S)[nH]c3ccccc23)n1)NCc1ccc(Cl)cc1	D1 antag -97.0
CC(=O)Nc1ccc2nc(SCCOc3ccccc3)sc2c1	none
CCCOc1ccccc1N/C(N)=N/c1nc(C)cc(C)n1	D1 antag -58.8
CCOC(=O)c1cc(S(=O)(=O)NCc2ccc(Cl)cc2)[nH]n1	D1 antag -31.6
O=S(=O)(Nc1nc2ccccc2nc1Nc1ccc2c(c1)OCO2)c1ccccc1	none
Cc1ccc(NC(=O)c2cc([N+](=O)[O-])ccc2NCc2cccnc2)cc1	D1 antag -35.9
Cc1nc(NC(=O)c2ccccc2)sc1C1(C)CC(c2ccccc2F)=NO1 (configuration not stated)	D1 antag -32.8
COc1cc(NC(=O)c2n[nH]c(=O)c3ccccc23)cc(OC)c1	TRHR PAM 35
O=C1CN(C(=O)c2ccc(S(=O)(=O)N3CCCC3)cc2)C(c2ccccc2)c2cc(Br)ccc2N1 (configuration not stated)	none
CCOC(=O)c1cc(C#N)c(SC)nc1-c1ccccc1	D1 antag -44.0
C#CCOCCOCCOCCNc1nc(N2CCN(C(=O)CCCCCCCCCCNC(=O)[C@H](CCCN=C(N)N)n3cc(C[C@@H](C)CC)nn3)CC2)nc(N2CCN(C(=O)CCCCCCCCCCNC(=O)[C@@H]([C@H](C)CC)n3cc(CCCCCN)nn3)CC2)n1	D1 potentiator 35.2 (no result: GRP78 ERSR act)
Cn1c(C(=O)N2CCCc3ccccc32)cc2sccc21	D1 ag 44.5
O=C1NC(=S)S/C1=C/c1ccc(OC(=O)c2ccco2)cc1	GRP78 ERSR act inconclusive, D1 antag -30.4
CCOC(=O)c1cc(-c2ccccc2)n(CC(=O)NC2CCC(C)CC2)c1C (configuration not stated)	none
O=C(CCNC(=O)c1ccc([N+](=O)[O-])cc1)Nc1ccccc1N1CCCCC1	none
O=[N+]([O-])c1ccc(NC(=S)NCc2ccncc2)cc1	D1 ag 32, D1 antag -41
Cc1cc(C(=O)Nc2ccccc2Cl)c2ccccc2n1	none
O=[N+]([O-])c1ccc(NC(=S)NCc2ccc(F)cc2)cc1	D1 antag -35
CCC(=O)N1c2ccc(S(=O)(=O)NCc3cccc(OC)c3)cc2CC1C (configuration not stated)	D1 antag -76
c1cnc2c(C3NCCc4c3[nH]c3ccccc43)cccc2c1 (configuration not stated)	D1 ag 41, D1 antag -57
CCOc1ccc(/C=C/C(=O)Nc2ccc(C(N)=O)cc2)cc1OC	none
COc1cccc(NC(=O)Cn2c(=O)n(CCc3cccc(C)c3)c(=O)c3ccccc32)c1	none
CCCC[N+](C)(C)CCC(=O)NC(C)(C)CS(=O)(=O)[O-]	D1 antag -34
CCOC(=O)c1cn2nc(Oc3cccc(C(F)(F)F)c3)ccc2n1	none
c1ccc2c(CNc3ccc(CNc4ncn[nH]4)cc3)cccc2c1	D1 antag -46
N#Cc1c(SCC(=O)Nc2ccccc2C(F)(F)F)sc2c(O)cc(=O)[nH]c12	D1 antag -32.7
COc1ccc(CNC(=O)Cc2c(C)c3c(O)cc(C)cc3oc2=O)cc1	none
O=C(c1ccc(S(=O)(=O)NCC2CCCO2)cc1)N1CCc2ccccc21 (configuration not stated)	D1 antag -51.1
CC(=O)c1c(C)[nH]c(C(=O)COC(=O)c2cccnc2Cl)c1C	D1 antag -33
CSCCC(NC(=O)COc1ccccc1)C(=O)N1CCCCC1 (configuration not stated)	none
COc1cc(CN2c3ccc(Br)cc3C(=O)CS2(=O)=O)cc(OC)c1	none (no result: D1 ag, D1 potentiator, D1 antag, TRHR ag, TRHR PAM)
O=C(Nc1cccc(Br)c1)c1ccc(OC2CSC2)cc1	D1 antag -36 (no result: GRP78 ERSR act)
Cc1noc(C)c1S(=O)(=O)N(CC(=O)NCc1ccc(F)cc1)c1ccc(C(C)C)cc1	D1 antag -34.7
COc1ccc(C(C)=O)c(Oc2ccc(S(=O)(=O)N3CCOCC3)cn2)c1	none
CN=c1scc(-c2cccs2)n1/N=C/c1ccccc1O	none
COc1ccc(-c2csc(NC(=O)CSCc3c(C)noc3C)n2)cc1OC	none
CCN(CC)S(=O)(=O)c1nnc(NC(=O)c2ccc(C(C)C)cc2)s1	none
Cc1ccccc1OCCN1C(=O)c2ccccc2C1=O	none
CSc1ncnc2c1ccn2CC(=O)Nc1ccc(C)c(C)c1	none
